Measured values: PubChem BioAssay AID588676 (Johns Hopkins Ion Channel Center, 2011)
Among all 310,000 compounds or so, about 3,900 (1.3%) were called active.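 Rule for the calls: active = calcium-response B-score plate-corrected more than 3 library SD below zero, starting fluorescence within 5 deviations, no agonist response on first addition; inactive = the rest.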 Shown is part of a subset that was picked to be rich in actives.

Molecular target: Mas-related G-protein coupled receptor member X1 (Homo sapiens) (UniProt Q96LB2)
Sequence (Q96LB2 whole entry, looked up): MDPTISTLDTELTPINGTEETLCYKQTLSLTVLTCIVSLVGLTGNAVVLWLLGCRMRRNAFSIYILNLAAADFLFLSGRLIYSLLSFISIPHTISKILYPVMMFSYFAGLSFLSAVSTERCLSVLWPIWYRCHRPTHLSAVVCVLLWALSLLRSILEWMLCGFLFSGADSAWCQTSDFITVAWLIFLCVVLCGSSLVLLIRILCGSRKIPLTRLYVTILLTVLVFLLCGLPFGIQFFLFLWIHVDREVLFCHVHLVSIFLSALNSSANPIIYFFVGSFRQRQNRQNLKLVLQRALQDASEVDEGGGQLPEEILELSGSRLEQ
Experiment: blockade of BAM8-22-evoked MrgX1 calcium response – HEK293 cells, Fluo-4 calcium flux, primary screen (AID 588676);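 for B-score: peak minus trough fluorescence over baseline after final BAM8-22 challenge near maximal dose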
Details: Fluo-4, BAM8-22 antagonism, at 10 µM; active compounds read low

SMILES | B-score
Cc1ccc(S(=O)(=O)CCC(=O)OCC(=O)N(C)C2CCS(=O)(=O)C2)cc1 (stereo unspecified) | inactive
Cc1ccc(CNC(=O)C2CC(=O)N(C3CCCCCCC3)C2)cc1 (stereo unspecified) | inactive
CC1=C/C(=N\OS(=O)(=O)c2ccccc2)C=CC1=O | -5.63 (active)
Cc1ccccc1S(=O)(=O)N1[C@@H](c2cccc(Cl)c2)C(C(=O)O)=CC[C@H]1c1ccc(Cl)cc1 | inactive
COc1cc(N2CCCC2)c(OC)cc1/C=C(/C#N)c1cccc(Br)c1 | -7.19 (active)
CCN(CC)C(=O)CSc1nnc(CNc2ccc(F)cc2)n1Cc1ccco1 | inactive
O=C1CCCN1C(=O)COc1ccc([N+](=O)[O-])cc1 | inactive
CCC(=O)NC(NCC1CCCO1)C(Cl)(Cl)Cl (stereo unspecified) | inactive
Cc1ccc2oc(=O)c3cnn(CC(=O)N4CCCCCC4)c3c2c1 | inactive
O=[N+]([O-])c1cc(Cl)cc(/C=N/NC(=S)Nc2cc(S(=O)(=O)N3CCOCC3)ccc2Cl)c1O | -7.04 (active)
CCCCCC(=O)N1CCN(S(=O)(=O)c2ccc3c(c2)OCCCO3)CC1 | -12 (active)
CC(=O)N(C)c1ccc(NC(=O)Nc2cccc3ccccc23)cc1 | inactive
O=C(O)c1ccc2c(c1)C(=O)N(NC(=O)c1ccc(O)cc1)C2=O | inactive
O=C(COC(=O)c1cnccn1)Nc1cccc2ccccc12 | inactive
O=C(NC1CCCC1)C(c1ccccn1)N(C(=O)c1csnn1)C1CCCC1 (stereo unspecified) | inactive
Cc1ccc2nc(-c3ccc(NC(=O)CN(C)S(=O)(=O)c4ccccc4)cc3)sc2c1 | -4.7 (active)
CC(=O)c1c(C)[nH]c(C(=O)NCCCN2CCCC2)c1C | inactive
O=c1cc(CO)oc(C(Nc2cccc(C(F)(F)F)c2)c2ccccn2)c1O (stereo unspecified) | inactive
O=C(Cc1ccccn1)c1ccc(O)cc1O | -4.66 (active)
Cc1ccc(OCCCn2c(=O)oc3ccccc32)cc1 | inactive
CCOC(=O)CNC(=O)CSc1nnc(COc2ccc(Cl)cc2)n1CC | inactive
CCOC1CCCCC1NS(=O)(=O)c1ccc(Cl)cc1 (stereo unspecified) | -6.36 (active)

SMILES | B-score
COc1ccc(-c2nn(C)c(=O)c3ccccc23)cc1NC(=O)COc1ccccc1 | -8.18 (active)
Cc1c(C)c(C)c(S(=O)(=O)NCCc2ccccn2)c(C)c1C | inactive
C(=N\n1cnnc1)/c1cccnc1 | -4.63 (active)
COc1ccc(CCNC(=O)C2CC3Cn4c(nc5cc(C)c(C)cc54)C3N2C)cc1 (stereo unspecified) | inactive
Cc1nn(-c2ccccc2)c(C)c1NC(=O)COC(=O)c1cc(Cl)ccc1O | inactive
CCOc1ccc(NC(=O)[C@H](C)NC(=O)C2CC(=O)N(c3ccc(OC)cc3)C2)cc1 (stereo partly specified) | inactive
O=C(Cc1ccc(Br)cc1)N1CCN(c2ccccn2)CC1 | inactive
CCN(CC)c1ccc(C2C3CCCCC3(O)CCN2CC(=O)Nc2ccccc2)cc1 (stereo unspecified) | -5.44 (active)
O=C(CSCc1ccc([N+](=O)[O-])cc1)NCCSCc1ccccc1 | inactive
CCOC(=O)CSc1nnc(-c2ccc([N+](=O)[O-])cc2)o1 | inactive
Cc1nnc(SCC(=O)N2CCOCC2)[nH]c1=O | inactive
CC1(C)Cc2cccc(OCC(N)=O)c2O1 | inactive
CCCCN(CC)CCNC(=O)c1[nH]c(C)c(C(C)=O)c1C | inactive
CCN1CC=C2C(C#N)=C(N)C(C#N)(C#N)[C@H](c3ccoc3)[C@H]2C1 | inactive
COc1cc(CCC(=O)N2CCN(c3ccccc3Cl)CC2)cc(OC)c1OC | inactive
Cc1c(CN2CCCCC2)c(O)n(CCO)c(=O)c1C#N | inactive
O=C(Nc1cccc(-c2nc3ccccc3[nH]2)c1)c1ccc(C(=O)Nc2cccc(-c3nc4ccccc4[nH]3)c2)cc1 | inactive
CC1(C)CC(N2CCN(C(c3ccccc3)c3ccccc3)CC2)=CC(=[N+]2CCCCC2)C1 | -4.89 (active)
O=C(Nc1cc(S(=O)(=O)N2CCOCC2)ccc1Cl)c1cc(=O)c2ccccc2o1 | inactive
NS(=O)(=O)c1cc(C(=O)OCC(=O)NNC(=O)c2ccccc2)ccc1Cl | inactive
CCN(Cc1ccccc1)S(=O)(=O)c1cc(C(=O)O)ccc1OC | inactive
O=C(COC(=O)c1ncc(Cl)c(Cl)c1Cl)NNC(=O)c1ccccc1 | -4.63 (active)

SMILES | B-score
CC(=O)N1CCC(C(=O)OCc2ccc(Cl)cc2)(c2ccccc2)CC1 | inactive
COc1ccc(/C=N/NC(=O)C2CC2)c(OC)c1OC | inactive
COC(=O)c1sccc1NC(=O)CSc1ccccc1NS(=O)(=O)c1cc(Cl)ccc1Cl | inactive
O=C(C1CC(=O)N(c2ccc(F)cc2)C1)N1CCN(c2ccccc2)CC1 (stereo unspecified) | inactive
CCc1nn(CC(=O)N2CCN(c3cc(C)ccc3C)CC2)c(=O)c2cc3occc3n12 | inactive
CCSc1nsc(NC(=O)Nc2ccccc2OC)n1 | inactive
O=C(Cn1c(-c2cncs2)nc2ccccc21)NC1CCCC1 | -5 (active)
COc1ccc(-c2ocnc2C(=O)Nc2ccc3c(c2)CCC3)cc1 | inactive
COc1ccc(N2CCN(C(=O)CN3C(=O)COc4ccccc43)CC2)cc1 | inactive
O=C1c2cccc3cccc(c23)C(=O)N1c1cccc(O)c1 | inactive
NC(N)=NCCCc1cn(CC(=O)N2CCNCC2)nn1 | inactive
CCc1ccc(C(=O)NC(=S)Nc2ccccc2N2CCOCC2)cc1 | inactive
CC1Cc2ccccc2N1C(=O)CSc1nnc(-c2ccc(S(=O)(=O)N3CCCC3)cc2)n1C (stereo unspecified) | inactive
NC1=NC(=O)C2(COC(c3ccccc3Cl)OC2)S1 (stereo unspecified) | inactive
O=C(CSc1ncccn1)NCCc1ccccc1 | inactive
COc1ccc(NC(=S)Nc2ccc(S(N)(=O)=O)cc2)c(C)c1 | inactive
NC(=O)c1ccccc1N=Cc1ccc2ccccc2c1 | inactive
CCOc1ccccc1NC(=O)COc1ccc(S(=O)(=O)N2CCCC2)cc1 | inactive
COc1ccc(C(=O)N2CCC(C(=O)Nc3cccc(C)c3)CC2)cc1OC | inactive
CCc1ccc2c(c1)C1(NN=C(c3ccccc3)S1)C(=O)N2 (stereo unspecified) | inactive
O=C(O)CN1CCN(C(c2ccccc2)c2ccccc2)CC1 | inactive
CCCCn1c(=S)[nH]c2ccccc2c1=O | inactive
